# Results published in PubChem BioAssay AID1159580 (chemical genetic matrix, 2015).
# “And” between values parts separate entries of the source, which are not always exact repeats. Equal entries are not always repeated. Among all 5,500 compounds or so, about 2,000 (36%) were called active. Roughly 18% stayed inconclusive and do not appear here. This is one part of the list. Unmarked numbers belong to inactive results. Cut-off read from the data, not from the text of the source: active = normalized growth mostly below about 0.91 (no sharp cut-off); inconclusive = no clear call, values can overlap the other calls; inactive = mostly above about 0.92.
# Experiment: chemical genetic growth profiling, strain panel (AID 1159580);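 note: tested at 20 µM; growth read once vehicle control cultures reached saturation at 30 °C; 1 = growth at the plate median or of vehicle wells; lower values mean less growth of the strain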
# Conditions: growth OD
smiles,measurement,setting,value
O=C(/C=C/c1ccc(O)cc1)c1ccc(O)cc1O,normalized growth,"S. cerevisiae deletion strains, locus YJR075W, strain HOC1, stronger effect = lower value",0.985 and 0.976
same,normalized growth,"S. cerevisiae deletion strains, locus YKL009W, strain mrt4, stronger effect = lower value",0.947
same,normalized growth,"S. cerevisiae deletion strains, locus YKL068W, stronger effect = lower value",0.95
same,normalized growth,"S. cerevisiae deletion strains, locus YKL085W, strain MDH1 (second series), stronger effect = lower value",0.965
same,normalized growth,"S. cerevisiae deletion strains, locus YKL085W, strain MDH1, stronger effect = lower value",0.965
same,normalized growth,"S. cerevisiae deletion strains, locus YKL160W, strain elf1, stronger effect = lower value",0.988
same,normalized growth,"S. cerevisiae deletion strains, locus YKL190W, strain CNB1, stronger effect = lower value",0.993
same,normalized growth,"S. cerevisiae deletion strains, locus YKR001C, strain vps1, stronger effect = lower value",0.887 (active)
same,normalized growth,"S. cerevisiae deletion strains, locus YKR026C, strain gcn3, stronger effect = lower value",1.01
same,normalized growth,"S. cerevisiae deletion strains, locus YKR091W, strain srl3, stronger effect = lower value",1.01
same,normalized growth,"S. cerevisiae deletion strains, locus YLL001W, strain dnm1, stronger effect = lower value",1.01
same,normalized growth,"S. cerevisiae deletion strains, locus YLL026W, stronger effect = lower value",1
same,normalized growth,"S. cerevisiae deletion strains, locus YLL041C, strain sdh2, stronger effect = lower value",1.01
same,normalized growth,"S. cerevisiae deletion strains, locus YLR027C, strain aat2, stronger effect = lower value",0.978
same,normalized growth,"S. cerevisiae deletion strains, locus YLR039C, strain RIC1, stronger effect = lower value",0.942
same,normalized growth,"S. cerevisiae deletion strains, locus YLR058C, strain SHM2, stronger effect = lower value",1.01
same,normalized growth,"S. cerevisiae deletion strains, locus YLR102C, strain apc9, stronger effect = lower value",0.953
same,normalized growth,"S. cerevisiae deletion strains, locus YLR113W, strain HOG1, stronger effect = lower value",0.927
same,normalized growth,"S. cerevisiae deletion strains, locus YLR221C, strain rsa3, stronger effect = lower value",0.987
same,normalized growth,"S. cerevisiae deletion strains, locus YLR258W, strain gsy2, stronger effect = lower value",1.01
same,normalized growth,"S. cerevisiae deletion strains, locus YLR262C, strain YPT6 (second series), stronger effect = lower value",1.02
same,normalized growth,"S. cerevisiae deletion strains, locus YLR262C, strain YPT6, stronger effect = lower value",1.02
same,normalized growth,"S. cerevisiae deletion strains, locus YLR268W, strain sec22, stronger effect = lower value",0.957
same,normalized growth,"S. cerevisiae deletion strains, locus YLR320W, strain mms22, stronger effect = lower value",1.01
same,normalized growth,"S. cerevisiae deletion strains, locus YLR330W, strain CHS5, stronger effect = lower value",0.985
same,normalized growth,"S. cerevisiae deletion strains, locus YLR342W, strain FKS1 (second series), stronger effect = lower value",0.981
same,normalized growth,"S. cerevisiae deletion strains, locus YLR342W, strain FKS1, stronger effect = lower value",1
same,normalized growth,"S. cerevisiae deletion strains, locus YLR357W, strain rsc2, stronger effect = lower value",0.997
same,normalized growth,"S. cerevisiae deletion strains, locus YLR370C, strain arc18, stronger effect = lower value",1.02
same,normalized growth,"S. cerevisiae deletion strains, locus YLR371W, strain rom2, stronger effect = lower value",0.9 (active)
same,normalized growth,"S. cerevisiae deletion strains, locus YLR384C, strain iki3, stronger effect = lower value",1.01
same,normalized growth,"S. cerevisiae deletion strains, locus YLR418C, strain cdc73, stronger effect = lower value",0.86
same,normalized growth,"S. cerevisiae deletion strains, locus YML016C, strain PPZ1, stronger effect = lower value",0.986
same,normalized growth,"S. cerevisiae deletion strains, locus YML032C, strain rad52, stronger effect = lower value",0.984
same,normalized growth,"S. cerevisiae deletion strains, locus YML120C, strain ndi1, stronger effect = lower value",0.995
same,normalized growth,"S. cerevisiae deletion strains, locus YML124C, strain tub3, stronger effect = lower value",0.964
same,normalized growth,"S. cerevisiae deletion strains, locus YMR058W, strain fet3, stronger effect = lower value",1.02
same,normalized growth,"S. cerevisiae deletion strains, locus YMR078C, strain ctf18, stronger effect = lower value",0.954
same,normalized growth,"S. cerevisiae deletion strains, locus YMR125W, strain sto1, stronger effect = lower value",0.992
same,normalized growth,"S. cerevisiae deletion strains, locus YMR129W, stronger effect = lower value",1.03
same,normalized growth,"S. cerevisiae deletion strains, locus YMR205C, strain PFK2, stronger effect = lower value",0.967
same,normalized growth,"S. cerevisiae deletion strains, locus YMR223W, strain ubp8, stronger effect = lower value",0.967
same,normalized growth,"S. cerevisiae deletion strains, locus YMR231W, strain pep5, stronger effect = lower value",1.01
same,normalized growth,"S. cerevisiae deletion strains, locus YMR263W, strain SAP30, stronger effect = lower value",0.989
same,normalized growth,"S. cerevisiae deletion strains, locus YMR307W, strain GAS1, stronger effect = lower value",1.08
same,normalized growth,"S. cerevisiae deletion strains, locus YNL067W, strain RPL9B, stronger effect = lower value",1.01
same,normalized growth,"S. cerevisiae deletion strains, locus YNL071W, strain lat1, stronger effect = lower value",0.996
same,normalized growth,"S. cerevisiae deletion strains, locus YNL128W, strain TEP1, stronger effect = lower value",0.964
same,normalized growth,"S. cerevisiae deletion strains, locus YNL153C, strain GIM3, stronger effect = lower value",1.03
same,normalized growth,"S. cerevisiae deletion strains, locus YNL175C, strain NOP13, stronger effect = lower value",0.979
same,normalized growth,"S. cerevisiae deletion strains, locus YNL183C, strain NPR1, stronger effect = lower value",0.944
same,normalized growth,"S. cerevisiae deletion strains, locus YNL197C, strain WHI3, stronger effect = lower value",0.992
same,normalized growth,"S. cerevisiae deletion strains, locus YNL209W, strain ssb2, stronger effect = lower value",1
same,normalized growth,"S. cerevisiae deletion strains, locus YNL224C, strain SQS1, stronger effect = lower value",0.976
same,normalized growth,"S. cerevisiae deletion strains, locus YNL233W, strain BNI4, stronger effect = lower value",0.975
same,normalized growth,"S. cerevisiae deletion strains, locus YNL248C, strain rpa49, stronger effect = lower value",1.04
same,normalized growth,"S. cerevisiae deletion strains, locus YNL250W, strain rad50, stronger effect = lower value",0.961
same,normalized growth,"S. cerevisiae deletion strains, locus YNL271C, strain bni1, stronger effect = lower value",0.965
same,normalized growth,"S. cerevisiae deletion strains, locus YNL298W, strain CLA4, stronger effect = lower value",0.99
same,normalized growth,"S. cerevisiae deletion strains, locus YNL307C, strain MCK1, stronger effect = lower value",0.968
same,normalized growth,"S. cerevisiae deletion strains, locus YNL322C, strain KRE1 (second series), stronger effect = lower value",1
same,normalized growth,"S. cerevisiae deletion strains, locus YNR049C, strain mso1, stronger effect = lower value",1.01
same,normalized growth,"S. cerevisiae deletion strains, locus YNR052C, strain pop2, stronger effect = lower value",1.01
same,normalized growth,"S. cerevisiae deletion strains, locus YOL012C, strain htz1",1.77
same,normalized growth,"S. cerevisiae deletion strains, locus YOL147C, strain pex11, stronger effect = lower value",0.969
same,normalized growth,"S. cerevisiae deletion strains, locus YOR001W, strain rrp6, stronger effect = lower value",1.02
same,normalized growth,"S. cerevisiae deletion strains, locus YOR061W, strain CKA2, stronger effect = lower value",0.988
same,normalized growth,"S. cerevisiae deletion strains, locus YOR069W, strain VPS5, stronger effect = lower value",0.976
same,normalized growth,"S. cerevisiae deletion strains, locus YOR070C, strain gyp1, stronger effect = lower value",1
same,normalized growth,"S. cerevisiae deletion strains, locus YOR080W, strain dia2, stronger effect = lower value",1.01
same,normalized growth,"S. cerevisiae deletion strains, locus YOR083W, strain WHI5 (second series), stronger effect = lower value",0.982
same,normalized growth,"S. cerevisiae deletion strains, locus YOR083W, strain WHI5, stronger effect = lower value",0.974
same,normalized growth,"S. cerevisiae deletion strains, locus YOR106W, strain vam3, stronger effect = lower value",0.988
same,normalized growth,"S. cerevisiae deletion strains, locus YOR136W, strain idh2, stronger effect = lower value",0.974
same,normalized growth,"S. cerevisiae deletion strains, locus YOR144C, strain elg1, stronger effect = lower value",0.99
same,normalized growth,"S. cerevisiae deletion strains, locus YOR184W, strain ser1, stronger effect = lower value",0.93
same,normalized growth,"S. cerevisiae deletion strains, locus YOR231W, strain MKK1, stronger effect = lower value",0.874
same,normalized growth,"S. cerevisiae deletion strains, locus YOR265W, strain rbl2, stronger effect = lower value",1.02
same,normalized growth,"S. cerevisiae deletion strains, locus YOR270C, strain vph1, stronger effect = lower value",1.04
same,normalized growth,"S. cerevisiae deletion strains, locus YOR290C, strain snf2, stronger effect = lower value",0.976
same,normalized growth,"S. cerevisiae deletion strains, locus YOR316C, strain cot1, stronger effect = lower value",0.962
same,normalized growth,"S. cerevisiae deletion strains, locus YPL051W, strain arl3, stronger effect = lower value",0.975
same,normalized growth,"S. cerevisiae deletion strains, locus YPL055C, strain LGE1, stronger effect = lower value",0.977
same,normalized growth,"S. cerevisiae deletion strains, locus YPL078C, strain atp4, stronger effect = lower value",0.99
same,normalized growth,"S. cerevisiae deletion strains, locus YPL106C, strain sse1, stronger effect = lower value",0.982
same,normalized growth,"S. cerevisiae deletion strains, locus YPL240C, strain hsp82, stronger effect = lower value",1.01
same,normalized growth,"S. cerevisiae deletion strains, locus YPL256C, strain CLN2, stronger effect = lower value",0.877
same,normalized growth,"S. cerevisiae deletion strains, locus YPR119W, strain clb2, stronger effect = lower value",0.949
same,normalized growth,"S. cerevisiae deletion strains, locus YPR141C, strain kar3, stronger effect = lower value",0.972
same,normalized growth,"S. cerevisiae deletion strains, locus YPR163C, strain tif3, stronger effect = lower value",0.976
same,normalized growth,"S. cerevisiae deletion strains, locus YPR167C, strain met16, stronger effect = lower value",0.966
same,normalized growth,"S. cerevisiae deletion strains, strain wtn01, stronger effect = lower value",0.94
same,normalized growth,"S. cerevisiae strains, strain wild type, stronger effect = lower value",0.991
